# According to PubChem BioAssay AID777 (Sanford-Burnham Center for Chemical Genomics, 2007):
# The campaign covered roughly 96,000 compounds. About 19,000 (20%) were called active. These entries were drawn from the full list. A number with no mark means an inactive call.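 How the source made its calls: active means blocking of liver enzyme CYP2C9 beyond about 50% at 5 µM (limit read from the data); inactive means the rest.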
# Molecular target: Cytochrome P450 2C9 (Homo sapiens) (UniProt P11712)
# Assay: blockers of cytochrome P450 2C9 activity – biochemical, luminescence, ADME assay, primary screen (AID 777)
# Details: CYP2C9 Supersomes, luciferin-H conversion, at 5 µM, hits give high values
# Sequence of Cytochrome P450 2C9 (Homo sapiens) (P11712 whole entry, looked up): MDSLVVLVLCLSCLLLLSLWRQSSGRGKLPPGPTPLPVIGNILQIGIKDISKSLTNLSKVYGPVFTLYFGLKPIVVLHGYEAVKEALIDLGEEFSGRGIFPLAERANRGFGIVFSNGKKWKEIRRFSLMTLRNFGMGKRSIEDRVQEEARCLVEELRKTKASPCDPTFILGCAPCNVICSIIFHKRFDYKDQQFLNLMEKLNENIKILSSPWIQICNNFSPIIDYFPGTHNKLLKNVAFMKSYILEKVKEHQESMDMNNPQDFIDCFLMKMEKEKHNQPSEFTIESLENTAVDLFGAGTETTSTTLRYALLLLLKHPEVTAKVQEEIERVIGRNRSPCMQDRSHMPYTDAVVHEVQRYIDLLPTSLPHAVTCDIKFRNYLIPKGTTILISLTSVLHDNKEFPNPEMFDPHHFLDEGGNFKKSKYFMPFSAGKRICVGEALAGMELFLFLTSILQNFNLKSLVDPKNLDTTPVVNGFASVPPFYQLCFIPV
row,Structure (SMILES),inhibition
1,Cc1csc(=NC(=O)c2ccccc2)n1CCO,32.3%
2,O=C(CN1C(=O)NC(Cc2ccccc2)(Cc2ccccc2)C1=O)NCC1CCCCC1,55% (active)
3,O=S(=O)(c1cnccc1N1CCN(/N=C/c2ccc(Br)cc2)CC1)N1CCCCC1,-9.2%
4,Cc1ccc2[nH]c3c(c2c1)CN(C(=O)CN1CCN(c2ccccc2)CC1)CC3,30.7%
5,CCOC(=O)CSc1nnc(-c2ccco2)n1C,-20.3%
6,c1ccc(-n2ncc(-c3nn[nH]n3)n2)cc1,46.2%
7,CCN(CC)Cc1csc2ccc(Br)cc12,-14.3%
8,CC(=O)NS(=O)(=O)c1ccccc1,0.2%
9,COc1cc(Cl)c(S(=O)(=O)N2CCN(Cc3ccc4c(c3)OCO4)CC2)cc1Cl,20.7%
10,O=C(Nc1ccc2c(c1)OCCO2)c1ccncc1,46.2%
11,Cc1noc(C)c1COC(=O)Cn1c(C)nc2ccccc21,10.7%
12,COc1ccc(-n2c(SCC(=O)NCc3cccs3)nnc2-c2ccoc2C)cc1,66.1% (active)
13,O=C(O)c1ccccc1-c1ccccc1C(=O)Nc1cccc2ccccc12,36%
14,CCOC(=O)c1cnc(SC)nc1Sc1ccc(Cl)cc1Cl,81.5% (active)
15,CCc1c(C)nc2cc(C)[nH]n2c1=O,16.4%
16,CC1(C)CC(=O)C2=C(C1)NCN(CCCN1CCOCC1)C2,3.8%
17,O=C(Nn1cnc2ccccc2c1=O)c1ccc(F)cc1Cl,-8.6%
18,CC(C)Cn1c(CN(Cc2ccccc2)Cc2ccccc2)nc2c1c(=O)n(C)c(=O)n2C,72.2% (active)
19,Cc1ccc(-n2nc3ccc(NC(=O)/C=C/c4ccco4)cc3n2)cc1C,34.5%
20,O=C(NCc1ccccn1)c1cc2ccccc2oc1=O,-26%
21,Cc1cccc(C(=O)Nc2ccc(C(=O)/C=C/c3cccs3)cc2)c1,26.4%
22,Cc1nnc(NC(=O)CSc2nc(C3CCCCC3)nc3ccccc23)s1,20.1%

row,Structure (SMILES),inhibition
1,Cc1cc(C(=O)OC(C)C(=O)Nc2cccc(S(=O)(=O)N3CCOCC3)c2)c(C)o1 (stereo unspecified),97.4% (active)
2,O=C(Nc1nc2ccc(S(=O)(=O)N3CCCC3)cc2s1)C1CCCO1 (stereo unspecified),46.1%
3,Cc1ccc(NC(=S)N/N=C2/CCCc3c(C)cc(C)cc32)cc1,59.7% (active)
4,COc1ccc(NC(=O)Cn2c(=O)n(Cc3ccco3)c(=O)c3ccccc32)cc1,17.1%
5,c1ccc2c(c1)OCC(c1nn3cnnc3s1)O2 (stereo unspecified),7%
6,CC1CCN(c2nc3c(c(=O)[nH]c(=O)n3C)n2CCCc2ccccc2)CC1,40.9%
7,c1ccc(CC2CCN(c3nc4ccccc4n4cnnc34)CC2)cc1,20.5%
8,O=C1CSC(c2ccccc2)N1c1nc(-c2ccc(Cl)cc2Cl)cs1 (stereo unspecified),21.8%
9,CCOC(=O)CN(C(=O)CN1CCOCC1)c1ccc(Br)cc1,5.6%
10,Cc1nc(SCC(=O)c2ccccc2)c([N+](=O)[O-])[nH]1,39.1%
11,O=C(Cc1ccc(F)cc1)NC1CCCC1,-37.8%
12,COc1cc(OC)c(-n2c(C)cc(C=O)c2C)cc1Cl,16.9%
13,CC(=O)c1ccc(Cc2ncc(C(F)(F)F)cc2Cl)s1,-2.6%
14,CC(=O)c1c(C)n([O-])c2ccccc2[n+]1=O,-1.1%
15,CCOC(=O)Cc1csc(NC(=O)CN(C)S(=O)(=O)c2ccc3c(c2)CCC(=O)N3)n1,65.5% (active)
16,Cc1ccc(S(=O)(=O)N2CCOCC2)cc1C(=O)NCc1ccc(F)cc1,31.6%
17,O=C(O)CSCc1ccc(C(=O)O)o1,13.1%
18,O=S(=O)(c1ccc(F)cc1)n1ccc(-c2cnc(-c3ccccc3)s2)n1,53.9% (active)
19,O=C(Cn1cnc2c(cnn2-c2ccccc2)c1=O)NCc1ccccc1,-7.3%
20,O=C(CCCOc1ccccc1)Nc1cccc(C(=O)O)c1,9.5%
21,CCN1CCN(c2ccc([N+](=O)[O-])cc2C(=O)c2ccc(Cl)cc2)CC1,-60.5%
22,O=C(NCCc1ccccc1)/C(=C\c1ccc([N+](=O)[O-])cc1)NC(=O)c1ccccc1,3.8%

row,Structure (SMILES),inhibition
1,CC(C)NC(=O)C(=O)N/N=C/c1ccco1,-20.6%
2,O=C(Nc1ccc(S(=O)(=O)N2CCc3ccccc3C2)cc1)c1ccccc1,1.2%
3,Cc1cc(C)c(S(=O)(=O)N2C=CC(C(F)(F)F)=NCC2)c(C)c1,13.2%
4,CCc1ccccc1N(CC(=O)NCCSCc1ccco1)S(C)(=O)=O,25.8%
5,Cc1noc(C)c1CSc1nnc2ccc3ccccc3n12,4.4%
6,CC(C)OC(=O)C(C#N)c1nc2ccccc2nc1N1CCN(Cc2ccccc2)CC1 (stereo unspecified),62.6% (active)
7,CCCN1Cc2cccc(C(=O)NCc3ccccc3)c2C1=O,16.3%
8,CN(C)C(=O)c1cc(Br)ccc1Cl,-6.9%
9,Cc1ccc(C(=O)NNC(=O)c2cc3cc4ccccc4nc3s2)cc1,6.6%
10,CC(C)Cc1cc(C(=O)Nc2cc(Br)ccc2O)no1,18.1%
11,CSc1cccc(NC(=O)C2CCCN2S(=O)(=O)c2ccc3c(c2)CCC(=O)N3)c1 (stereo unspecified),81.6% (active)
12,O=C(Nc1c(C(=O)N2CCCCC2)cnn1-c1ccccc1)c1ccco1,-0.7%
13,CCOCC(=O)Nc1cc(OC)c(Cl)cc1OC,13.3%
14,O=C1c2ccccc2C(=O)N1CCCc1nc(-c2ccccc2)no1,24.2%
15,CCCCCNC(=O)Cc1ccc(OC)cc1,14.9%
16,C=CCNc1nnc(SCC(=O)N2CCCCC2)c2ccccc12,-25.8%
17,CCCCOC(=O)c1[nH]c(C)c(C(=O)OC)c1C,61.2% (active)
18,CN(Cc1ccccc1)C(=O)CCNC(=O)Cn1cnc2ccccc2c1=O,24.9%
19,Cc1nn(C)c(C)c1S(=O)(=O)N1CCc2ccccc21,-33.4%
20,COCC(C)n1c(SCc2ccc(C(=O)OC)o2)nc2ccccc2c1=O (stereo unspecified),52.9% (active)
21,Cc1ccc(C(=O)OC2=CC(=O)CC(C)(C)C2)cc1,28.3%
22,Cc1ccc(-c2nn(C(C)(C)C)c3ncnc(N)c23)cc1,25.5%
